# In PubChem BioAssay (EPA / NIEHS):
# Records with an inconclusive call do not appear. Calls of active or inactive are those of the source. How the source made its calls: active means hit-call score of the fitted dose curve at least 0.9, where 1 is the maximum; inconclusive means response in the unintended direction; inactive means score below 0.9.
# How the values were obtained:
# [1] = molecular target: human Adrenergic, Alpha 2c Receptor (Adra2C), ADRA2C (gene 152) (UniProt P18825); assay: NVS_GPCR_hAdra2C: NovaScreen (NVS) G Protein-Coupled Receptor Assay for human Adrenergic, Alpha 2c Receptor (Adra2C) (AID 2283259)
# Method in brief: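 Radioligand binding on Sf9-expressed receptor membranes, 1 h after chemical dosing, filter-based scintillation read-out. Loss of binding fitted positively versus DMSO; primary duplicate screen at 25 uM, actives retested in concentration series.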
# [2] = molecular target: Beta-2 adrenergic receptor (Homo sapiens) (UniProt P07550); assay: NVS_GPCR_hAdrb2: NovaScreen (NVS) G Protein-Coupled Receptor Assay for human Adrenergic, Beta 2 Receptor (Adrb2) (AID 2283261)
# Method in brief: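 Filter-based radioligand binding using receptor prepared from CHO cells, 1 h incubation, scintillation counting. Primary screen in duplicate at 25 uM, actives retested in concentration series; loss of binding relative to DMSO.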
# [3] = molecular target: human Adrenergic, Beta 3 Receptor (Adrb3), ADRB3 (gene 155) (UniProt P13945); assay: NVS_GPCR_hAdrb3: NovaScreen (NVS) G Protein-Coupled Receptor Assay for human Adrenergic, Beta 3 Receptor (Adrb3) (AID 2283262)
# Method in brief: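 Membranes from SK-N-MC cells pretreated with isoproterenol and 8-bromo-cAMP were used in a radioligand competitive displacement binding assay. Binding was read by filter-based scintillation counting 1 hour after dosing. Primary screening was in duplicate at 25 uM, with concentration series in follow-up.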
# [4] = molecular target: human Dopamine Receptor D2 (DRD2), DRD2 (gene 1813) (UniProt P14416); assay: NVS_GPCR_hDRD2s: NovaScreen (NVS) G Protein-Coupled Receptor Assay for human Dopamine Receptor D2 (DRD2) (AID 2283266)
# Method in brief: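 Radioligand displacement used human DRD2 membranes extracted from CHO cells and was read by filter-based scintillation counting after 1.5 hours. Primary screening was in duplicate at 25 uM. Loss of signal versus DMSO was fitted, with concentration series in follow-up.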
# [5] = molecular target: D(1A) dopamine receptor (Homo sapiens) (UniProt P21728); assay: NVS_GPCR_hDRD1: NovaScreen (NVS) G Protein-Coupled Receptor Assay for human Dopamine Receptor D1 (DRD1) (AID 2283269)
# Method in brief: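 HEK293-derived receptor preparation; radioligand competitive displacement; 1 h; filtration + scintillation counting. DMSO = negative control/baseline. Primary: 25 uM, duplicate; secondary: concentration–response for actives.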
# [6] = molecular target: Muscarinic acetylcholine receptor M1 (Homo sapiens) (UniProt P11229); assay: NVS_GPCR_hM1: NovaScreen (NVS) G Protein-Coupled Receptor Assay for human Muscarinic, M1 Receptor (AID 2283270)
# Method in brief: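 Cell-free radioligand displacement using membrane protein extracted from CHO cells, read by filter-based scintillation counting 1 h after dosing. Loss of bound signal fitted versus DMSO; primary screen single concentration 25 uM in duplicate, actives followed by concentration series.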
# [7] = molecular target: Muscarinic acetylcholine receptor M2 (Homo sapiens) (UniProt P08172); assay: NVS_GPCR_hM2: NovaScreen (NVS) G Protein-Coupled Receptor Assay for human Muscarinic, M2 Receptor (AID 2283273)
# Method in brief: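 Radioligand displacement on human M2 receptor membranes from CHO cells, 1 h incubation, filtration with scintillation counting. Primary screen in duplicate at 25 uM; actives retested in concentration series; loss of signal fitted versus DMSO.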
# [8] = molecular target: Muscarinic acetylcholine receptor M5 (Homo sapiens) (UniProt P08912); assay: NVS_GPCR_hM5: NovaScreen (NVS) G Protein-Coupled Receptor Assay for human Muscarinic, M5 Receptor (AID 2283275)
# Method in brief: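 Radioligand displacement on CHO-derived membrane preparations, 1 h, filter-based scintillation counting. Single-concentration duplicate screen at 25 uM; hits (e.g. 30% inhibition) retested in singleton concentration-response up to 50 uM. Loss of binding fitted versus DMSO.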
# [9] = molecular target: human Adrenergic, Beta 1 Receptor (Adrb1), ADRB1 (gene 153) (UniProt P08588); assay: NVS_GPCR_hAdrb1: NovaScreen (NVS) G Protein-Coupled Receptor Assay for human Adrenergic, Beta 1 Receptor (Adrb1) (AID 2283258)
# Method in brief: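 Cell-free radioligand displacement on receptor from human neuroepithelioma cells; 2 h after dosing, filter-based scintillation counting. Primary screen in duplicate at 25 uM, actives retested in concentration series; loss of signal vs DMSO baseline.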
# [10] = molecular target: human Dopamine Receptor D4.4 (DRD4.4), DRD4 (gene 1815) (UniProt P21917); assay: NVS_GPCR_hDRD4.4: NovaScreen (NVS) G Protein-Coupled Receptor Assay for human Dopamine Receptor D4.4 (DRD4.4) (AID 2283264)
# Method in brief: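 Radioligand displacement on human DRD4.4 from CHO-derived membranes, 1 hour incubation, bound counts read by filtration and scintillation. Primary screen in duplicate at 25 uM; actives followed up in concentration series.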
# [11] = molecular target: Neuropeptide Y receptor type 2 (Homo sapiens) (UniProt P49146); assay: NVS_GPCR_hNPY2: NovaScreen (NVS) G Protein-Coupled Receptor Assay for human Neuropeptide Receptor Y2 (NPY2) (AID 2283277)
# Method in brief: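 Radioligand binding on membranes extracted from SK-N-MC cells, cell-free, read 1 h after dosing by filter-based scintillation counting. Loss of signal vs DMSO. Primary screen in duplicate at 25 uM; actives followed up in concentration-response up to 50 uM.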
# [12] = molecular target: human Muscarinic, M4 Receptor, CHRM4 (gene 1132) (UniProt P08173); assay: NVS_GPCR_hM4: NovaScreen (NVS) G Protein-Coupled Receptor Assay for human Muscarinic, M4 Receptor (AID 2283274)
# Method in brief: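 Cell-free radioligand displacement using CHO-derived human M4 receptor protein, 1 h after dosing; bound radioactivity by filtration and scintillation counting. Primary screen single 25 uM duplicate, actives followed in concentration series.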
# [13] = molecular target: human Neurokinin, NK2 Receptor, TACR2 (gene 6865) (UniProt P21452); assay: NVS_GPCR_hNK2: NovaScreen (NVS) G Protein-Coupled Receptor Assay for human Neurokinin, NK2 Receptor (AID 2283278);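 further: actives reduce bound radioligand signal relative to DMSO baseline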
# Method in brief: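 Filter-based scintillation counting measured radioligand bound to receptor extracted from CHO cells, 4 hours after compound addition. Chemicals screened first at 25 uM in duplicate, with actives retested in concentration series relative to DMSO.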
# [14] = molecular target: Muscarinic acetylcholine receptor M3 (Homo sapiens) (UniProt P20309); assay: NVS_GPCR_hM3: NovaScreen (NVS) G Protein-Coupled Receptor Assay for human Muscarinic, M3 Receptor (AID 2283272)
# Method in brief: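 Radioligand displacement binding on human M3 receptor in CHO-derived membranes, 1 h incubation, filter-based scintillation counting. Primary screen in duplicate at 25 uM; actives followed up in concentration series; loss of signal versus DMSO.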
# [15] = molecular target: human Neuropeptide Receptor Y1 (NPY1), NPY1R (gene 4886) (UniProt P25929); assay: NVS_GPCR_hNPY1: NovaScreen (NVS) G Protein-Coupled Receptor Assay for human Neuropeptide Receptor Y1 (NPY1) (AID 2283276)
# Method in brief: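 Cell-free radioligand binding using receptor extracted from SK-N-MC cells, 1 h incubation, filter-based scintillation counting. Primary screen single concentration 25 uM in duplicate; actives followed in concentration series. Loss of bound signal scored versus DMSO.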
# Chain of Neuropeptide Y receptor type 2 (Homo sapiens) (P49146 whole entry, looked up): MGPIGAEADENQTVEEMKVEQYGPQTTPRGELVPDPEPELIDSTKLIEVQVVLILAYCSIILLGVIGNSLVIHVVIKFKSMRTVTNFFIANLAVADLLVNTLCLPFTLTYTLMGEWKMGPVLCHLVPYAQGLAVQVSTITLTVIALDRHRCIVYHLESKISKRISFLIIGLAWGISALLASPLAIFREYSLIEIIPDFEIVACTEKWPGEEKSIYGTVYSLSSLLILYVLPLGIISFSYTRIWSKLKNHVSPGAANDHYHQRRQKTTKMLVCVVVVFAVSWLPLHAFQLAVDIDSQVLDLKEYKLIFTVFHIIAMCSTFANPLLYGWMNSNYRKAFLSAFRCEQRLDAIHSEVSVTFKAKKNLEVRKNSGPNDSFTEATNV
# Chain of human Muscarinic, M4 Receptor, CHRM4 (gene 1132) (P08173 whole entry, looked up): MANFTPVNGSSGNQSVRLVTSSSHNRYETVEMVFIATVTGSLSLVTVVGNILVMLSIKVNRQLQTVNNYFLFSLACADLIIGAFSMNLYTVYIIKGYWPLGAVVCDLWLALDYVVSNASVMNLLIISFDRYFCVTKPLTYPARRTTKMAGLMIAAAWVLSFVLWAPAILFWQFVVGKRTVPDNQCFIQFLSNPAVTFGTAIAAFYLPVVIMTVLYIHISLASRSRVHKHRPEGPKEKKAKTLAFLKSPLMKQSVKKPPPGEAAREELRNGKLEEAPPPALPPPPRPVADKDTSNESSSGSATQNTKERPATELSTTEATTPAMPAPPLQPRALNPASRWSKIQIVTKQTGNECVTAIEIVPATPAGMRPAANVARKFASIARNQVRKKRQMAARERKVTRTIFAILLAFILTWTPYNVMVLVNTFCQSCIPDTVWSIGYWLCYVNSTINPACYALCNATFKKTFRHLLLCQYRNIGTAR
# Chain of Muscarinic acetylcholine receptor M5 (Homo sapiens) (P08912 whole entry, looked up): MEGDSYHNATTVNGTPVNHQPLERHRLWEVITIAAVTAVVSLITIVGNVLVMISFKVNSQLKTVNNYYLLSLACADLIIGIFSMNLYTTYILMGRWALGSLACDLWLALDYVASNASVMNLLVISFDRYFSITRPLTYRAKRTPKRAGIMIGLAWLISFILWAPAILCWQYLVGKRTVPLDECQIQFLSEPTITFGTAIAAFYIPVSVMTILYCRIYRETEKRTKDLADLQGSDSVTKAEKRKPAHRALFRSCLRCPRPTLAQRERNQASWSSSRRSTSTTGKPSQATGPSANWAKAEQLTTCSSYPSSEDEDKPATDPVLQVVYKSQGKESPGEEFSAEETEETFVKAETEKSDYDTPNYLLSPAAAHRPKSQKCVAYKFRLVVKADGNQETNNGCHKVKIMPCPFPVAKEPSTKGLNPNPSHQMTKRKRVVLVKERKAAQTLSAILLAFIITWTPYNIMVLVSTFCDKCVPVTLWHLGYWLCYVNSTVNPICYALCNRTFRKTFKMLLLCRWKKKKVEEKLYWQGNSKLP
# Chain of human Neurokinin, NK2 Receptor, TACR2 (gene 6865) (P21452 whole entry, looked up): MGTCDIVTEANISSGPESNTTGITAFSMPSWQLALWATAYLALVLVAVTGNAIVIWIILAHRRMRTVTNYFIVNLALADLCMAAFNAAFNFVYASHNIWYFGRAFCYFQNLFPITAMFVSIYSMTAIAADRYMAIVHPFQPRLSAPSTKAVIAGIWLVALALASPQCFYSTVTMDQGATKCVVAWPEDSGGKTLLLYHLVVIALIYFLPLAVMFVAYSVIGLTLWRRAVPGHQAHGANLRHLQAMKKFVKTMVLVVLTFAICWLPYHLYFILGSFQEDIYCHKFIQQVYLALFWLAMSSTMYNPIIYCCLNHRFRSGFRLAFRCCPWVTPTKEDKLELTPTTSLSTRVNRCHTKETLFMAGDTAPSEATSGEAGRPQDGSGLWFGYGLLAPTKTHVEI
# Chain of Muscarinic acetylcholine receptor M2 (Homo sapiens) (P08172 whole entry, looked up): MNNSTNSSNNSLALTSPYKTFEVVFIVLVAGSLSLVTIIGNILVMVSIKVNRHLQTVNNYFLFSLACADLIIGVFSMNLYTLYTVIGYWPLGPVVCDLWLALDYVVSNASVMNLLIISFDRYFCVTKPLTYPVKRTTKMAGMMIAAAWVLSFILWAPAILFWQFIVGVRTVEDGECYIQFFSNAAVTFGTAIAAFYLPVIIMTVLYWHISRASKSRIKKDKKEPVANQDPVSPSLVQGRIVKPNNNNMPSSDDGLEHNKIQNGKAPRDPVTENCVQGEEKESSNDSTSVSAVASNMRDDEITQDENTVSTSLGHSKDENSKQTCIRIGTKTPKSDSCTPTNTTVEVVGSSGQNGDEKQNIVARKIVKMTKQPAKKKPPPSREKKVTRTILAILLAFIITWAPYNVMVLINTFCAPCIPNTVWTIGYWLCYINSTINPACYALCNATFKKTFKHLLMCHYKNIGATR
# Chain of human Dopamine Receptor D2 (DRD2), DRD2 (gene 1813) (P14416 whole entry, looked up): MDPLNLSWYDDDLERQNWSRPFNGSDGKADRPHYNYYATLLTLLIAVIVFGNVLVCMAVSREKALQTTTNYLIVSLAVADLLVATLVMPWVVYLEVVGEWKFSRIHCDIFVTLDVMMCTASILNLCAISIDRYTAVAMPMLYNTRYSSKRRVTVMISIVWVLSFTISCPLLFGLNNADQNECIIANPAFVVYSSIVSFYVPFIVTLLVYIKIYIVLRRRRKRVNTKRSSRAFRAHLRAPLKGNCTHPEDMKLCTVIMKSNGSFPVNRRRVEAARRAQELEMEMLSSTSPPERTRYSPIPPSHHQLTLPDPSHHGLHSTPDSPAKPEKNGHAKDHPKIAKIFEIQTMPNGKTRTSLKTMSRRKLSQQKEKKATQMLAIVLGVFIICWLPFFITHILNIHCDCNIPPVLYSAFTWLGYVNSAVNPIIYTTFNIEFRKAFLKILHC
# Chain of human Adrenergic, Beta 3 Receptor (Adrb3), ADRB3 (gene 155) (P13945 whole entry, looked up): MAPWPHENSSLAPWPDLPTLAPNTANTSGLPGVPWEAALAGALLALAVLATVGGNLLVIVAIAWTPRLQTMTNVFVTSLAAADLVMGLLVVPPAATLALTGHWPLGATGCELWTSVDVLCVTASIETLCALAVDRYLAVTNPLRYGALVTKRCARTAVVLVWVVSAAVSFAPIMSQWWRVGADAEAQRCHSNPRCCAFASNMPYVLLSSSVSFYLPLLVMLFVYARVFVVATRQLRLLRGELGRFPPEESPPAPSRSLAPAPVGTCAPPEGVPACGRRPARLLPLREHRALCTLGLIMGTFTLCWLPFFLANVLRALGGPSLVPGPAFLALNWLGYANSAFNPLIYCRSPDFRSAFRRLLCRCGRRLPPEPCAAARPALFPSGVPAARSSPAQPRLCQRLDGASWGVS
# Chain of human Adrenergic, Alpha 2c Receptor (Adra2C), ADRA2C (gene 152) (P18825 whole entry, looked up): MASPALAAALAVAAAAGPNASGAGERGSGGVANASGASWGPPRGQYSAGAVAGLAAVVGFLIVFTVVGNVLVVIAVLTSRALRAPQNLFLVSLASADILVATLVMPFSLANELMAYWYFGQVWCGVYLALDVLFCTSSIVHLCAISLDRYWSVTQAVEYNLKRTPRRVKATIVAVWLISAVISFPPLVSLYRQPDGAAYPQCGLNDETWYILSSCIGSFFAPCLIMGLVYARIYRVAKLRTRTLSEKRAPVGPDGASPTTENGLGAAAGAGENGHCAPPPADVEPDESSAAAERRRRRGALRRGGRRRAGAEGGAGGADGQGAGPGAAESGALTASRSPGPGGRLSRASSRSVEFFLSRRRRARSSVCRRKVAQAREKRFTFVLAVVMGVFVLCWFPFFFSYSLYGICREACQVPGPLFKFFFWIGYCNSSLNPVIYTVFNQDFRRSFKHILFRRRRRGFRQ
# Chain of D(1A) dopamine receptor (Homo sapiens) (P21728 whole entry, looked up): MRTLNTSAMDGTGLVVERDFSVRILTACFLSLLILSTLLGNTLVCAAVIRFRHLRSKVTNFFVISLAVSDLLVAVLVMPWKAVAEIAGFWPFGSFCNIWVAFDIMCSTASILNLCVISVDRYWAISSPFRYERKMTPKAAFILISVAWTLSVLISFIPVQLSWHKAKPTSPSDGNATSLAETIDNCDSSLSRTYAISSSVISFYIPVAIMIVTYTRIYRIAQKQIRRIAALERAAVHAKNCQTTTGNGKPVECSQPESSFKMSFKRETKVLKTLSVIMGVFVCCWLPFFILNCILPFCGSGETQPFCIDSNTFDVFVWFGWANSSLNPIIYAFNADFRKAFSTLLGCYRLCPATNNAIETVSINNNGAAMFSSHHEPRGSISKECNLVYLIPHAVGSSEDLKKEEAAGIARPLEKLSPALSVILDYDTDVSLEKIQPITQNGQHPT
# Chain of human Adrenergic, Beta 1 Receptor (Adrb1), ADRB1 (gene 153) (P08588 whole entry, looked up): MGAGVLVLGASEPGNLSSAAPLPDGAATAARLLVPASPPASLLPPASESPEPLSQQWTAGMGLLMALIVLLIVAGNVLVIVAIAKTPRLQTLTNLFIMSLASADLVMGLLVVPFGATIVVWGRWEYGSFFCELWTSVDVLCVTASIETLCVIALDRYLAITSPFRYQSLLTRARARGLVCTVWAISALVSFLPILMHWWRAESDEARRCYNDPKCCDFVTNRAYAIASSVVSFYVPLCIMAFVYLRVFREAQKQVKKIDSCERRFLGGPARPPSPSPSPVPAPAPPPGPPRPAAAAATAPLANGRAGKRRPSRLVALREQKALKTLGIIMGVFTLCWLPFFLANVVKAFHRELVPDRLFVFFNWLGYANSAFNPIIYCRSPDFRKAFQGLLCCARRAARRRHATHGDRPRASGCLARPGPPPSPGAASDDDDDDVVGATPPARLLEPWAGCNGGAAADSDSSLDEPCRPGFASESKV
# Chain of Beta-2 adrenergic receptor (Homo sapiens) (P07550 whole entry, looked up): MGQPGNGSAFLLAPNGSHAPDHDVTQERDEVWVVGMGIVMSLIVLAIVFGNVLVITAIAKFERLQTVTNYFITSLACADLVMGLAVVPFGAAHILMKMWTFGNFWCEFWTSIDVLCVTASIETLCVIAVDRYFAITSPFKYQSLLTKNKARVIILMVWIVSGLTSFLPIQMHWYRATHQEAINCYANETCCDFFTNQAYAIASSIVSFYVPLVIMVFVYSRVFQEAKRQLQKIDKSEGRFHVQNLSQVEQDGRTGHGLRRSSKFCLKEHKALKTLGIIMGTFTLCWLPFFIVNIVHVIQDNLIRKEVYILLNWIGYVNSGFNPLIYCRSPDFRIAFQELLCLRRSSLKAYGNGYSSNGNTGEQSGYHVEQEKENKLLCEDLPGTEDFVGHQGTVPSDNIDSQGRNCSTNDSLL
structure (smiles),measurement,setting,value
Oc1ccc2c(c1)OC[C@@H](N1CCC(O)(c3ccc(F)cc3)CC1)[C@H]2O,outcome,[1],inactive
same,outcome,[2],inactive
same,outcome,[3],inactive
same,outcome,[4],inactive
same,outcome,[5],inactive
same,outcome,[6],inactive
same,outcome,[7],inactive
same,AC50,[8],16 µM (active)
O=C(O)Cc1ccccc1Nc1c(Cl)cccc1Cl,outcome,[9],inactive
same,outcome,[2],inactive
same,outcome,[3],inactive
Nc1nc(N)c2nc(CNc3ccc(C(=O)N[C@@H](CCC(=O)O)C(=O)O)cc3)cnc2n1,outcome,[10],inactive
same,AC50,[4],18.3 µM (active)
same,AC50,[5],38.9 µM (active)
same,AC50,[7],40.7 µM (active)
same,outcome,[11],inactive
CC1(C)CC(N=C=O)CC(C)(CN=C=O)C1 (stereo unspecified),outcome,[1],inactive
same,outcome,[5],inactive
same,AC50,[7],0.367 µM (active)
same,AC50,[12],2.94 µM (active)
CN1CCN(Cc2cc(-c3ccc4[nH]c(=O)oc4c3)co2)[C@@H](c2ccc(F)cc2)C1,AC50,[9],22 µM (active)
same,AC50,[1],10.5 µM (active)
same,AC50,[10],14.2 µM (active)
same,outcome,[4],inactive
same,AC50,[5],5.7 µM (active)
same,AC50,[12],26.7 µM (active)
same,AC50,[8],14.8 µM (active)
same,AC50,[13],35.4 µM (active)
CCc1c(C(=O)NN2CCCCC2)nn(-c2ccc(Cl)cc2Cl)c1-c1ccc(Br)cc1,outcome,[10],inactive
same,outcome,[13],inactive
Oc1ccc2ccccc2c1N=Nc1ccccc1,outcome,[13],inactive
COc1cc(S(=O)(=O)O)c(C)cc1N=Nc1c(O)ccc2cc(S(=O)(=O)O)ccc12,AC50,[1],13.9 µM (active)
same,AC50,[10],38.7 µM (active)
same,AC50,[4],11.4 µM (active)
same,AC50,[5],35.3 µM (active)
same,outcome,[14],inactive
same,AC50,[7],36.1 µM (active)
same,outcome,[12],inactive
same,AC50,[8],31.4 µM (active)
CCOc1ccc2c(c1)C(C)=CC(C)(C)N2,outcome,[13],inactive
Cc1cccc(C)c1O,outcome,[2],inactive
Cc1ccccc1Cl,outcome,[3],inactive
CCCCCCOCCO,outcome,[11],inactive
CC(=O)OC/C=C(\C)CCC=C(C)C,outcome,[11],inactive
C[C@]12C=CC(=O)C=C1CC[C@@H]1[C@@H]2C(=O)C[C@@]2(C)[C@H]1CC[C@]2(O)C(=O)CO,AC50,[7],15 µM (active)
same,AC50,[12],25 µM (active)
CCCCCCCCCCCC(=O)OC,AC50,[11],6.92 µM (active)
CNCc1cc(F)ccc1Oc1ccc(Cl)c(Cl)c1,AC50,[7],25 µM (active)
same,AC50,[12],25 µM (active)
CC1=C(/C=C/C(C)=C/C=C/C(C)=C/CO)C(C)(C)CCC1,outcome,[5],inactive
same,outcome,[13],inactive
COc1ccc(S(=O)(=O)N2C(=O)[C@@](c3ccccc3OC)(N3C[C@H](O)C[C@H]3C(=O)N(C)C)c3cc(Cl)ccc32)c(OC)c1,outcome,[5],inactive
same,AC50,[13],9.61 µM (active)
CC(=O)Oc1ccccc1C(=O)O,AC50,[15],4.96 µM (active)
Cc1ccc2ncccc2c1,outcome,[9],inactive
O=c1c(O)c(-c2ccc(O)c(O)c2)oc2cc(O)cc(O)c12,outcome,[10],inactive
